The structures appear in SMILES notation. Among all 2,300 compounds or so, about 160 (7%) were called active. How the calls were made is not given here. Not all results are given here. Entries with a potency or affinity are not part of this list.

The nature of the experiment: Vero cell cytotoxicity, dose response, cytotoxicity control for Vif-APOBEC3G degradation inhibitor project, Vero cells (AID 1117358). The settings on record: CellTiter-Glo ATP luminescence, 72 h; series mostly up to 40 µM. (In general: ATP-based viability assays read luminescence as a measure of living cells.)
Take `CC(C(=O)N1CCOCC1)(c1ccccc1)c1ccccc1`: the compound was classed as inactive.

As for `COc1ccc(C(C)(C)C)cc1NC(=O)C1C2C=CC(C2)C1C(=O)O` (stereo not drawn), the result was inactive.

On to `CC1CCCC(NC(=O)Cn2cc3c(n2)CCCCC3)C1C` (stereo not drawn), for which the compound was called inactive.

Turning to `CCOC(=O)N1CCN(CC(=O)c2ccc3c(c2)CCN3C(C)=O)CC1`, the compound was classed as inactive.

For the compound `CCOc1ccc2[nH]c(=O)c(CN(Cc3nnnn3Cc3ccco3)C3CCCCC3)cc2c1`, the compound was classed as inactive.

Take `CCOC(=O)c1ccc(NC(=O)CSCc2ccco2)cc1`: the compound was called inactive.

As to `Cc1cc(C)n(CC(O)CN2c3ccccc3Sc3ccccc32)n1` (stereo not drawn), the result was inactive.

For `COC(=O)COc1ccc(S(=O)(=O)NCc2ccco2)cc1Cl`, the compound was called inactive.

Take `CCOc1cc(Cl)c(S(=O)(=O)NCc2ccccn2)cc1Cl`: the result was inactive.

Regarding `O=C(Cn1ncc2c(=O)oc3ccccc3c21)N1CCCc2ccccc21`, the compound was classed as inactive.

For the compound `CCC(C)NS(=O)(=O)c1ccc(S(=O)(=O)N(CC(=O)Nc2ccccc2)CC2CCCO2)cc1` (stereo not drawn), the compound was called inactive.

With `Cc1cccc(C)c1NC(=O)COC(=O)c1cc(-c2cccnc2)nc2ccccc12`, the call was inactive.

For the compound `CCOC(=O)CC1Sc2ccccc2NC1=O` (stereo not drawn), the compound was classed as inactive.

With `COc1cc(O)oc1C=Nc1ccccc1`, the compound was called inactive.

Turning to `Cc1ccc(S(=O)(=O)N=Nc2c(O)[nH]c3ccccc23)cc1`, the call was inactive.

`CCOC(=O)C1=C(CSc2nc(C)ccc2C#N)OC(N)=C(C#N)C1c1cccc(OC)c1OC` (stereo not drawn): the result was inactive.

As for `Cc1nc(NC(=O)CN2CCOCC2)sc1-c1ccccc1`, the compound was classed as inactive.

Turning to `O=C(O)CC(C(=O)O)N1C(=O)/C(=C/c2ccc(-c3nc4ccccc4s3)o2)SC1=S` (stereo not drawn), the call was inactive.

For `O=C1CC(c2ccco2)CC(O)=C1C=Nc1ccc(Br)cc1` (stereo not drawn), the call was inactive.

Take `COc1ccc(OCC(=O)O/N=C(\N)Cc2ccc(Cl)cc2)cc1`: the compound was classed as inactive.

Turning to `CCC(=O)Nc1nc2ccc(NC(C)=O)cc2s1`, the call was inactive.

For the compound `CCOC(=O)N1CCC(NC(=O)c2cc3c(C)nc4ccccc4c3o2)CC1`, the call was inactive.

On to `CCOC(=O)C1CCN(C(=O)c2ccc(OC)cc2OC)CC1`, for which the result was inactive.

Consider `COc1ccc(NC(=O)Nc2cccs2)cc1OC`, for which the outcome was inactive.

Turning to `CCOC(=O)Nc1nnc(-c2ccccc2OC)s1`, the compound was called inactive.

For `C=CCOC(=O)CN1C(=O)c2ccccc2C1=O`, the call was inactive.

Take `COc1ccc(OC)c(NC(=O)CSc2nnc(CCCO)n2-c2ccccc2)c1`: the result was inactive.

In the case of `CCn1c(SCC(=O)n2c(C)c(C)c3ccccc32)nnc1-c1ccco1`, the result was inactive.

In the case of `CCOc1ccccc1CNC(=O)Cn1c(=O)oc2ccccc21`, the outcome was inactive.

As for `COc1ccccc1N1CCN(C(=O)c2cc(-c3cccs3)on2)CC1`, the result was inactive.

As for `Cc1ccccc1CS(=O)(=O)Cc1ccc(C(=O)N2CCOCC2)o1`, the result was inactive.

`CCOc1cc(C)nc(NCCc2ccc(OC)c(OC)c2)n1`: the compound was called inactive.

Turning to `COc1ccc(OC)c(NC(=O)NCc2ccc(F)cc2)c1`, the compound was called inactive.

Regarding `O=C1c2ccccc2C(=O)N1CCc1csc(-c2ccc(F)cc2)n1`, the outcome was inactive.

Regarding `COc1ccc(Oc2nc(C)cc(C)c2C#N)cc1`, the result was inactive.

`Cc1cc(-c2cc(-c3ccc(Cl)cc3)nc(N)c2C#N)co1`: the outcome was inactive.

As to `O=[N+]([O-])c1cc(/C=N\Nc2nccs2)ccc1O`, the outcome was inactive.

In the case of `CC(OC(=O)c1cccs1)C(=O)NCc1ccco1` (stereo not drawn), the call was inactive.

In the case of `CCc1nc(SCC(=O)Nc2ccc(C(=O)O)cc2)n[nH]1`, the call was inactive.

Turning to `CCc1cccc(NC(=O)Cn2ncn3c(cc4ccccc43)c2=O)c1`, the outcome was inactive.

Turning to `COCCNC(=O)COc1ccc(Br)cc1Cl`, the compound was called inactive.

Regarding `CSc1cccc(NC(=O)CN(c2cc(C)ccc2C)S(C)(=O)=O)c1`, the compound was called inactive.

For the compound `Cn1c(CN2CCOCC2)nc2cc(NC(=O)c3ccc(F)cc3)ccc21`, the compound was called inactive.

`N#Cc1nc(-c2ccco2)oc1N1CCN(c2ccccc2)CC1`: the compound was classed as inactive.

Turning to `CCC(C)(C)n1nnnc1C(c1cc2cc(C)ccc2[nH]c1=O)N1CCCc2ccccc21` (stereo not drawn), the compound was called inactive.

As to `O=C(OCc1ccc(Cl)cc1)c1cnccn1`, the compound was classed as inactive.

For the compound `O=C(CSc1nccn1Cc1ccccc1)Nc1nccs1`, the outcome was inactive.

With `Cc1ccc(NC(=O)CCC(=O)NNC(=O)COc2cccc3ccccc23)c(C)c1`, the result was inactive.

For `CS(=O)(=O)N(CC(=O)NCc1ccc2c(c1)OCO2)Cc1ccccc1`, the compound was classed as inactive.

`O=C(O)Cc1ccc(C(=O)c2ccccc2)s1`: the outcome was inactive.

For the compound `Oc1ccc(/C=N/NC2=NCCCCC2)c(O)c1`, the call was inactive.

Turning to `Cc1ccc(C)n1Cc1ccc(C(=O)O)cc1`, the call was inactive.

For the compound `CC(=O)C1CCN(Cc2ccccc2)CC1`, the outcome was inactive.

On to `Cn1cccc1C(=O)NC(=O)COC(=O)CC12CC3CC(CC(Br)(C3)C1)C2`, for which the compound was classed as inactive.

As for `O=C(COC(=O)c1cc(-c2ccco2)nc2ccccc12)NCc1ccc2c(c1)OCO2`, the compound was called inactive.

For `Cc1nc(C(=O)N(C)C)nn1-c1cc(Cl)cc(Cl)c1`, the compound was classed as inactive.

For `CCOC(=O)c1ccc(-n2ncc(C(=O)OCC)c2N)cc1`, the compound was classed as inactive.

Turning to `Cc1ccc(S(=O)(=O)N2CCC(C(=O)Nc3nnc(-c4ccco4)s3)CC2)cc1`, the call was inactive.

`CCN(CC)c1ccc(/C=N/n2c(C)cc(C)cc2=O)cc1`: the outcome was inactive.

Regarding `CCOc1ccc(Br)cc1/C=N/O`, the compound was classed as inactive.

Consider `CCOc1ccc(N(CC(=O)NC2CCCCC2)S(=O)(=O)c2c(C)noc2C)cc1`, for which the compound was called inactive.

Consider `Cc1onc(-c2ccccc2)c1C(=O)N1CCCc2ccccc21`, for which the compound was called inactive.

On to `C=CCn1c(SCC(=O)c2cc(C)n(C(C)COC)c2C)nc2sc(C)c(C)c2c1=O` (stereo not drawn), for which the compound was classed as inactive.

Regarding `CCOC(=O)c1ccc(NS(=O)(=O)c2ccc3c(c2)oc(=O)n3C)cc1`, the outcome was inactive.

With `Cc1nnc(-c2cnn(-c3ccccc3)c2N)n1Cc1cccc(C(F)(F)F)c1`, the result was inactive.

For `C/C(=C1\SC(N2CCOCC2)=NC1=O)c1ccccc1`, the call was inactive.

In the case of `Cc1noc(C)c1C(=O)N1CCN(c2ncccn2)CC1`, the compound was classed as inactive.

For `COc1ccc(NS(=O)(=O)c2cccc(Cl)c2Cl)cc1S(=O)(=O)N1CCCCC1`, the compound was called inactive.

Consider `CCC(=O)N1CCN(c2ccccc2NC(=O)c2cccc(C)c2)CC1`, for which the compound was called inactive.

On to `O=C(NCc1ccc(Cl)cc1)c1ccccc1Oc1ccccc1`, for which the compound was called inactive.

Turning to `CCC(=O)NNc1ncnc2ccccc12`, the call was inactive.

For `COC(=O)c1cccc(NC(=O)c2cccc(OC)c2)c1`, the outcome was inactive.

In the case of `COc1cc2c(cc1NC(=O)COC(=O)Cn1cnc3ccccc31)oc1ccccc12`, the compound was classed as inactive.

`CCOC(=O)N1CCC(Nc2c(-c3ccc(C)cc3)c(=O)c2=O)CC1`: the call was inactive.

`Cc1cccc(CCNC(=O)CCc2nc(-c3ccccc3F)no2)c1`: the outcome was inactive.

On to `O=C(N/N=C/C=C\c1ccco1)c1cccnc1`, for which the call was inactive.

Take `Cc1cc(C)nc(N(C#N)CN2C(=O)c3ccccc3S2(=O)=O)n1`: the result was inactive.

Turning to `COc1ccc(OC)c(-c2cc(C(=O)NCc3cccs3)no2)c1`, the result was inactive.

As to `COC(=O)CSc1nnc(CNC(=O)c2cccs2)n1-c1cc(OC)ccc1OC`, the result was inactive.

On to `c1ccc2c(c1)ccc1nnc(SCc3ccc4c(c3)OCO4)n12`, for which the result was inactive.

With `CCOC(=O)NC1(NC2CCCCC2)Oc2ccccc2O1`, the compound was classed as inactive.

As to `CC(C)(C)NC(=O)C1N(c2cccnc2)C(=O)C2C(C(=O)Nc3ccccc3F)C3(C)C=CC21O3` (stereo not drawn), the result was inactive.

Turning to `O=S(=O)(c1ccc(Cl)s1)N1CCN(Cc2ccccc2)CC1`, the compound was called inactive.

As for `O=C(CN1CCN(S(=O)(=O)c2ccc(Cl)cc2)CC1)Nc1ccc2c(c1)OCCO2`, the compound was classed as inactive.

Regarding `CCC(C)(C)C1CCc2c(sc(NC(=O)c3ccoc3C)c2C(N)=O)C1` (stereo not drawn), the result was inactive.

Regarding `O=C(CSc1nnc(-c2cccnc2)n1Cc1ccco1)c1ccc(Br)cc1`, the compound was classed as inactive.

Regarding `Cc1c(C(=O)Nc2ccc(Cl)cc2)c2ccccn2c1CCc1ccncc1`, the outcome was inactive.

Consider `C/C(=C/C(=O)NCc1ccccc1)C(=O)O`, for which the call was inactive.

`O=C(O)CCC(=O)NNC(=O)CCC(=O)NCc1ccccc1`: the compound was called inactive.

Turning to `Cc1cc(F)ccc1S(=O)(=O)Nc1ccccc1C(=O)Nc1ccc2[nH]c(=O)[nH]c2c1`, the compound was called inactive.

With `COC(=O)c1ccccc1NC(=O)C1CCCC1`, the compound was called inactive.

For the compound `COc1ccc(NC(=O)/C(C#N)=C\c2cc(C)n(-c3ccc(Oc4ccc([N+](=O)[O-])cn4)cc3)c2C)cc1`, the result was inactive.

On to `Cc1ccc(Cc2cnc(NC(=O)/C(C#N)=C/c3ccc(-c4ccc([N+](=O)[O-])cc4)o3)s2)cc1`, for which the call was inactive.

In the case of `O=C(NCc1ccc(F)cc1)c1c(O)c2cccc3c2n(c1=O)CCC3`, the compound was called inactive.

For the compound `CCSC1=C(C#N)C(c2cccs2)C(C(=O)OC)=C(C)N1` (stereo not drawn), the compound was classed as inactive.

On to `CCOC(=O)c1c(O)c2ccccc2n(-c2ccccc2)c1=O`, for which the outcome was inactive.

In the case of `CCn1c(=O)c(C(=O)NCc2ccccn2)c(O)c2ccccc21`, the call was inactive.

With `Cc1ccc2cc3c(NC(=O)c4cccnc4)nn(C)c3nc2c1`, the compound was classed as inactive.

Turning to `CN(C)C(CNC(=O)c1cccnc1Sc1ccccc1)c1ccco1` (stereo not drawn), the call was inactive.

With `O=C(c1cnn2c(C(F)F)cc(C3CC3)nc12)N1CCc2ccccc2C1`, the compound was classed as inactive.

Take `O=C(NC1CCCC1)c1ccc(CNc2c(N3CCOCC3)c(=O)c2=O)cc1`: the outcome was inactive.

On to `Cc1cc(C(=O)CN2C(=O)c3ccccc3S2(=O)=O)c(C)n1CC1CCCO1` (stereo not drawn), for which the call was inactive.

As for `CN(C)[C@H]1N(C(=O)c2ccc(Br)cc2)N=C2c3ccccc3S(=O)(=O)N21`, the compound was called inactive.

As to `Cc1c(NS(=O)(=O)c2cccc(C(=O)NCc3ccncc3)c2)c(=O)n(-c2ccccc2)n1C`, the compound was classed as inactive.

For `O=C(CCCc1ccccc1)N1CCN(c2ccc([N+](=O)[O-])cc2)CC1`, the compound was called inactive.

For the compound `Cc1ccc(-c2nc3s/c(=C\c4ccco4)c(=O)n3n2)cc1`, the compound was called inactive.

Turning to `O=C(NCC1CCCO1)c1cc(-c2ccco2)nc2ccccc12` (stereo not drawn), the compound was called inactive.

Turning to `CCCC(=O)Nc1cccc(-c2nc3ccccc3o2)c1`, the call was inactive.

As to `CCn1c(SCC(=O)n2nc(C)cc2C)nnc1-c1ccc2c(c1)OCO2`, the compound was called inactive.

As for `Cc1c(/C=N\NC(=O)c2csc3ccccc23)cnn1C`, the compound was classed as inactive.

Take `CN(CCOCCOc1ccc2ccccc2c1)Cc1ccccc1`: the result was inactive.

Consider `Cc1cc(NC(=O)c2cncc(Br)c2)no1`, for which the compound was called inactive.

With `O=C(O)c1cc(-c2ccc(N3CCOCC3)cc2)nn1-c1ccc(F)cc1F`, the compound was called inactive.

The values are drawn from PubChem BioAssay AID1117358 (Southern Research Institute, 2015).
